From PubChem
Tau fil binding = binders of human tau filaments; P10636; recombinant tau filaments, thioflavin S fluorescence, 15 h; filaments grown with octadecylsulfate alongside compound; Potency, µM (top dose mostly 57.1 µM), for inactives: top-dose activity change, negative = inhibition; 2% of 71,000 active; AID 596;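 also: % is scaled to controls: 0 for no effect and ±100 for the full control effect; actives lower thioflavin S fluorescence by blocking filaments or displacing dye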
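Assay mix: 1 uM His-tagged tau, 30 uM sodium octadecylsulfate, thioflavine S dye in HEPES/NaCl/DTT buffer. Compound is added prior to the inducer. Fluorescence after 15 h at 37 C.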
ALOX15 inhib = inhibitors of human 15-lipoxygenase (ALOX15) | purified 15hLO-1, xylenol orange hydroperoxide absorbance | Potency, µM (top dose mostly 57.1 µM), for inactives: top-dose activity change, negative = inhibition, usual class: inhibitors | 1.4% of 74,000 active; also: % is scaled to controls: 0 for no effect and ±100 for the full control effect; nearly all actives have a fitted effect of over 55% in size
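40 nM 15hLO-1 + cpd, 15 min RT; start w/ 50 uM AA (final), 6 min RT; stop/detect w/ 200 uM XO + 300 uM Fe(II) in 50 mM H2SO4, 30 min; A573/A405. Buffer 25 mM Hepes pH 7.5, 0.01% Triton X-100. No-enzyme wells as negative control.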
PK Bst = pyruvate kinase (B. stearothermophilus) modulation; 1.2% of 51,000 active; Potency, µM; AID 361; purified pyruvate kinase, luminescence ATP production; ribose 5-phosphate activator present at AC10; in the data active = potency below about 11 µM; inconclusive = mostly about 12 µM to 25 µM;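 the screen sought inhibitors and activators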;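 also: scaled between full activation by ribose 5 phosphate and full inhibition by luteolin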
HEK293 cAMP ctrl = counter-screen for TSHR agonists: cAMP increase in parental HEK293; parental HEK293 CNG cAMP sensor, membrane potential fluorescence; Potency, µM (series often up to 57.1 µM), inactives show top-dose activation, actives largely listed as activators; 2.5% of 73,000 active; AID 938; also: % of control where 0% means no effect; nearly all actives have a fitted effect of over 55% in size
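Parental HEK 293 cells stably expressing a cAMP-gated CNG channel were loaded with membrane potential dye containing 100 uM RO 20-1724 for 60 min. Compound added for 30 min; depolarization read as fluorescence intensity at 590 nm.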
TSHR agonist = activates the human thyroid stimulating hormone receptor. HEK293-CNG-TSHR cells (CNG channel as cAMP sensor), membrane potential dye, cAMP. 0.48% of 73,000 active. Potency, µM (highest dose often 57.1 µM), for the others: at the top dose activation, usual class: activators. P16473; active = well fitted activation curve with a large enough effect in the main read-out, with a control signal flat, not every such curve was filed as active; inconclusive = small, poorly fitted or top-dose-only effect, or a change in a side signal; inactive = no such curve, though single readings can be large or run the other way; % of control where 0% means no effect;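 also: the control signal comes from parental cells without the receptor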
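HEK 293 cells stably expressing TSHR and a modified CNG channel, with CNG-only parental cells as counterscreen, were preloaded 60 min at room temperature with membrane potential dye containing 100 uM RO 20-1724. Compound exposure was 30 min, and depolarization was read as fluorescence at 590 nm.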
Luciferase inh = inhibitors of firefly luciferase | P08659 | purified firefly luciferase, luminescence, 8 min | Potency, µM (doses to about 57.1 µM), inactives show top-dose activity change, negative = inhibition, usual class: inhibitors | 2.2% of 72,000 active; also: % is scaled to controls: 0 for no effect and ±100 for the full control effect; nearly all actives have a fitted effect of over 40% in size
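Titration-based qHTS; buffer 50 mM imidazole pH 7.2, 50 mM KCl, 7 mM MgCl2, 10 uM ATP, 0.01% Tween 20, 0.05% BSA; luciferase/luciferin detector mix added after compound; 8 min, ambient; luminescence.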
Active calls of the source: *; i = inactive; ? = inconclusive; / = no result given; [ ] = remark or other dose. Most compounds without a hit are left out; they make up all but 7.8% or so of the library. Unless noted, calls follow the shape of the dose curve; as a rule, active = well fitted curve in the direction sought with a large enough effect; inconclusive = small, poorly fitted or top-dose-only effect, or another doubt; inactive = no such curve, though single readings can be large; an effect the other way counts as inactive or inconclusive. Potency is read from the fitted curve at half-maximal effect.

SMILES	Tau fil binding	ALOX15 inhib	PK Bst	HEK293 cAMP ctrl	TSHR agonist	Luciferase inh
COc1ccc(-n2c(COc3ccccc3)nnc2SCc2ccc(C#N)cc2)cc1	-15%	-9%	>57	17%	15%	0%
COCc1nnc(NC(=O)c2sc3ccccc3c2Cl)s1	14%	-9%	i	-4%	2%	20µM*
COc1ccc(CNc2ccnc(-c3ccc(N(C)C)cc3)n2)c(OC)c1	143%	-28%	/	-19%	5%	-4%[2.29 µM]
CC(=O)NC12CC3CC(C1)CC(C(=O)OCC(=O)c1ccc4c(c1)OCCO4)(C3)C2	-13%	6%	4.3*	4%	11%	4µM*
CCOc1ccc(C(=O)Nc2c(C(N)=O)oc3ccccc23)cc1	110%	?	4*	-8%	1%[11.4 µM]	?
Cc1ccc(NC(=O)C2CC=CCC2C(=O)N2CCCCC2)cc1 (stereo not drawn)	-1%	-2%	>57	5%	17%	1%
O=C(Nc1cc(C(F)(F)F)ccc1N1CCOCC1)C1Cc2ccccc2CN1C(=O)c1ccco1 (stereo not drawn)	-5%	-27%	>57	1.3µM*	?	-4%
Clc1ccc(-n2ncc3c(NCc4ccco4)ncnc32)cc1	/	/	7.6*	/	/	4µM*
Cc1ccc2[nH]c(=O)c(-c3nc4cc(C)ccn4c3NCc3ccco3)cc2c1	16µM*	11%	>57	-71%	?	1%
Cc1nc(NC2CCCCC2)c2nc(-c3ccccc3)n(CC3CCN(C)CC3)c2n1	-1%	14%	/	?	?	/
CC(=O)NC(CCS(C)(=O)=O)C(=O)Nc1cccc(C)c1 (stereo not drawn)	2%	6%	/	3.2µM*	?	-4%
CCCCCN=Cc1c(C)[nH]n(-c2nc3ccccc3s2)c1=O	35%[11.4 µM]	57%[11.4 µM]	/	7%[11.4 µM]	13%[11.4 µM]	7.9µM*
Nc1c(O)cccc1C(=O)C[C@@H](N)C(=O)O	4%[25.6 µM]	-11%[25.6 µM]	/	-1%[25.6 µM]	-20%[25.6 µM]	2%[25.5 µM]
O=c1c(-c2ccccc2)nc2cnc(N3CCOCC3)nc2n1C1CC1	21%	?	/	11%	2%	-2%[11.4 µM]
N#Cc1ccc2ccn(CC(=O)NC3CCCCCC3)c2c1	2%	-3%	>57	3.2µM*	?	0%
CC(=O)Nc1ccc2nc(-c3ccccn3)[nH]c2c1	-10%	9%	?	4%	1%	13µM*
CCCCC[C@H](O)C=C[C@H]1[C@H](O)CC(=O)[C@H]1CCCCCCC(=O)O	?	3%[25.6 µM]	/	0.01µM*	?	-3%
Cc1cc(C(=O)Nc2ccc3c(c2)OCO3)cs1	-24%	-19%	i	16%	9%	16µM*
CCCCCCOC(=O)C(C#N)c1nc2ccccc2nc1N1CCOCC1 (stereo not drawn)	2.5µM*	-15%	>57	?	?	1%
COC(=O)c1ccccc1NC(=O)CSc1nnc(-c2cccc(NC(C)=O)c2)n1C	5%	?	/	16%	6%	-1%
COc1ccccc1CNc1cc(-c2cccc(C#N)c2)ncn1	32%	-4%	/	10%	/	-1%[2.29 µM]
CCOC(=O)c1cc(C)n(-c2c(C)n(C)n(-c3ccccc3)c2=O)c1C	-9%	2%	>57	8%	-4%	-3%
Cc1ccccc1Cn1c(-c2cncs2)nc2ccccc21	22%	19%	>57	32µM*	?	1%
Cc1cccc(-c2nnc3sc(-c4ccccc4C)nn23)c1	266%	-1%	?	32µM*	?	-3%
Cc1ccc(-n2c3c(cc(C(=O)NCc4ccco4)c2=O)C(=O)CC(C)(C)C3)cc1	-2%[11.4 µM]	-13%[11.4 µM]	/	21%[11.4 µM]	4µM*	1%
COC(=O)[C@H](C)NC(=O)C/C=C\[C@@H](C)CO	/	0%[11.4 µM]	/	-3%[11.4 µM]	/	1%[11.4 µM]
Cc1cc(C(=O)Nc2sc3c(c2C#N)CCC3)no1	-14%	-24%	/	6%	5%	16µM*
O=C1OC2(c3cc(Br)c(O)c(Br)c3Oc3c2cc(Br)c(O)c3Br)c2c(Cl)c(Cl)c(Cl)c(Cl)c21	0.13µM*	-25%	/	16µM*	?	/
O=C1COC(c2ccccc2O)=NN1CCCN1CCCC1	2%[11.4 µM]	4%[11.4 µM]	/	1%[11.4 µM]	4%[11.4 µM]	3%[11.4 µM]
